Source: the supplement of paper PMC10849652
About 7,900 targets were measured; listed, in parts, are those with a hit and a random draw of the rest. About 0.6% of all pairs of compound and target were hits.

Columns and labels:
Assay in all cases: log2 fold change, soluble protein after heating vs DMSO (PISA); higher = thermal stabilisation; K562 cells, 10 uM, 30 min; active = over 0.2 and 3.5 SD of the protein, either way, in both replicates (recomputed)
[1] = compound: CC1=C(C=C(C=C1)NC(=O)C2=CC(=CC=C2)C(C)(C)C#N)NC3=CC4=C(C=C3)N=CN(C4=O)C
Summary of the method: (§1)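 For each measurement, 10 μM compound was applied for 30 min to K562 cells at 2×10^6 cells/mL. Aliquots were heated for 3 min across 48°C-58°C, pooled, and extracted in PBS with 0.5% NP-40 at 4°C; the supernatant after 21,000xg for 90 min was soluble protein. This was quantified by TMTpro 16plex LC-MS/MS with channel sums equalised, and thermal stability was reported relative to control samples from duplicates, on a log2 fold-change scale.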

[2] = compound: CC1=C(C=C(C=C1)NC(=O)C2=CC(=CC=C2)N(C)C)NC(=O)C3=CC=C(C=C3)O
Summary of the method: as §1

[3] = compound: CC1=CC=C(C=C1)SC2=C3C=C(SC3=CN=C2)C(=O)N
Summary of the method: as §1

[4] = compound: CC1=NC(=CC=C1)C2=C(N=C(N2)C(C)(C)C)C3=CC4=NC=CN=C4C=C3
Summary of the method: as §1

Nexturastat A = compound: CCCCN(Cc1ccc(C(=O)NO)cc1)C(=O)Nc1ccccc1 [Nexturastat A]
Summary of the method: as §1

vemurafenib = compound: CCCS(=O)(=O)Nc1ccc(F)c(C(=O)c2c[nH]c3ncc(-c4ccc(Cl)cc4)cc23)c1F [vemurafenib]
Summary of the method: as §1

[5] = compound: CCCS(=O)(=O)Nc1ccc(F)c(C(=O)c2c[nH]c3ncc(Cl)cc23)c1F
Summary of the method: as §1

[6] = compound: CCCc1cc(C)[nH]c(=O)c1CNC(=O)c1cc(-c2ccnc(N3CCN(C)CC3)c2)cc2c1cnn2C(C)C
Summary of the method: as §1

givinostat = compound: CCN(CC)Cc1ccc2cc(COC(=O)Nc3ccc(C(=O)NO)cc3)ccc2c1 [givinostat]
Summary of the method: as §1

barasertib = compound: CCN(CCCOc1ccc2c(Nc3cc(CC(=O)Nc4cccc(F)c4)[nH]n3)ncnc2c1)CCOP(=O)(O)O [barasertib]
Summary of the method: as §1

Measured: log2 fold change

EDC4 (UniProt Q6P2E9)
inactive: [1] 0.004 | [2] -0.048 | [3] -0.022 | [4] -0.035 | Nexturastat A 0.022 | vemurafenib 0.035 | [5] 0.03 | [6] 0.029 | givinostat 0.031 | barasertib 0.057

DUS3L (UniProt Q96G46)
inactive: [1] 0.064 | [2] -0.015 | [3] -0.01 | [4] 0.017 | Nexturastat A -0.023 | vemurafenib 0.042 | [5] 0.031 | [6] 0.036 | givinostat -0.004 | barasertib 0.021

ERCC2 (UniProt P18074)
inactive: [1] -0.024 | [2] 0.014 | [3] -0.005 | [4] -0.038 | Nexturastat A 0.035 | vemurafenib 0.166 | [5] 0.036 | [6] 0.021 | givinostat 0.095 | barasertib -0.007

DNAJB1 (UniProt P25685)
UniProt P25685, sequence (P25685 whole entry, looked up): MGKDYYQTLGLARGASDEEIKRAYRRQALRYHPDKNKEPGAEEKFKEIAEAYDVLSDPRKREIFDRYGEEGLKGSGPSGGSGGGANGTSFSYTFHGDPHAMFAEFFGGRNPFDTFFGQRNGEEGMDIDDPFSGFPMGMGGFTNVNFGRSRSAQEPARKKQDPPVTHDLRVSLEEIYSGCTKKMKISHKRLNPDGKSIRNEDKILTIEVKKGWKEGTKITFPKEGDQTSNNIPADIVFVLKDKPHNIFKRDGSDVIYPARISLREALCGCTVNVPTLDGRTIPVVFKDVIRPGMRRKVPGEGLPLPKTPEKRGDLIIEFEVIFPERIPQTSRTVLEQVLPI
inactive: [1] 0.015 | [2] -0.045 | [3] -0.003 | [4] 0.086 | Nexturastat A -0.03 | vemurafenib 0.009 | [5] 0.028 | [6] -0.051 | givinostat 0.024 | barasertib 0.024

DDB1 (UniProt Q16531)
inactive: [1] -0.012 | [2] 0.011 | [3] 0.006 | [4] 0 | Nexturastat A -0.036 | vemurafenib -0.012 | [5] -0.003 | [6] -0.027 | givinostat 0 | barasertib -0.01

EIF2S3 (UniProt P41091)
inactive: [1] 0.02 | [2] 0 | [3] -0.006 | [4] -0.032 | Nexturastat A 0.102 | vemurafenib -0.029 | [5] 0.007 | [6] 0.05 | givinostat 0.028 | barasertib -0.033

EEF1AKNMT (UniProt Q8N6R0)
UniProt Q8N6R0, sequence (Q8N6R0 whole entry, looked up): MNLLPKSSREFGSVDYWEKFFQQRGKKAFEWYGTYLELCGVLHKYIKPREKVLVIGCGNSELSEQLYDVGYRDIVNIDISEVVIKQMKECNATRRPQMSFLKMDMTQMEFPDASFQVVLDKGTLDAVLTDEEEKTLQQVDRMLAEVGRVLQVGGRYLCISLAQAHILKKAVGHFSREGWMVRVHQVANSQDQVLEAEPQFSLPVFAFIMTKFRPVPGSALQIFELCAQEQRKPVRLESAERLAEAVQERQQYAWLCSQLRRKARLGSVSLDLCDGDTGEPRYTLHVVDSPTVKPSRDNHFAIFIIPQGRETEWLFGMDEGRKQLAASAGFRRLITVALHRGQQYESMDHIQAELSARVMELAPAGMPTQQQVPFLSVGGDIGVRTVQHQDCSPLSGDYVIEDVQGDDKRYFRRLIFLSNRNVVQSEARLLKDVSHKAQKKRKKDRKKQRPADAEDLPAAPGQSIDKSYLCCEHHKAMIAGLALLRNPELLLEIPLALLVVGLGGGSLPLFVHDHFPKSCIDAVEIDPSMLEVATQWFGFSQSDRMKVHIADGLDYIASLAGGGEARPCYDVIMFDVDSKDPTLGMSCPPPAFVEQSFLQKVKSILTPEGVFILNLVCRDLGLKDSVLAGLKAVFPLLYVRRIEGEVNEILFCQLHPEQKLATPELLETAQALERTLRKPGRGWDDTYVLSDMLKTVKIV
inactive: [1] 0.078 | [2] -0.037 | [3] 0.031 | [4] 0.026 | Nexturastat A -0.026 | vemurafenib 0.084 | [5] 0.062 | [6] 0.075 | givinostat 0.04 | barasertib 0.076

FAF2 (UniProt Q96CS3)
inactive: [1] 0.015 | [2] -0.021 | [3] 0.008 | [4] -0.016 | Nexturastat A 0.009 | vemurafenib 0.038 | [5] 0.008 | [6] -0.039 | givinostat 0.036 | barasertib 0.021

EHD2 (UniProt Q9NZN4)
inactive: [1] -0.037 | [2] -0.026 | [3] -0.007 | [4] 0.059 | Nexturastat A 0.003 | vemurafenib 0.029 | [5] 0.007 | [6] -0.024 | givinostat 0.024 | barasertib 0.03

CUEDC2 (UniProt Q9H467)
inactive: [1] -0.03 | [2] -0.043 | [3] -0.001 | [4] -0.153 | Nexturastat A -0.019 | vemurafenib 0.009 | [5] 0.032 | [6] -0.01 | givinostat 0.055 | barasertib 0.091

ELOC (UniProt Q15369)
inactive: [1] 0.016 | [2] -0.034 | [3] 0.008 | [4] 0.001 | Nexturastat A -0.027 | vemurafenib 0.017 | [5] 0.031 | [6] 0 | givinostat -0.035 | barasertib 0.026

DHX36 (UniProt Q9H2U1)
inactive: [1] 0.015 | [2] 0 | [3] -0.034 | [4] -0.033 | Nexturastat A 0.111 | vemurafenib 0.012 | [5] 0.02 | [6] -0.005 | givinostat -0.031 | barasertib -0.064

DDX46 (UniProt Q7L014)
inactive: [1] 0.123 | [2] -0.117 | [3] 0 | [4] 0.069 | Nexturastat A -0.069 | vemurafenib 0.099 | [5] 0.136 | [6] 0.001 | givinostat 0.171 | barasertib 0.13

ERCC6 (UniProt Q03468)
inactive: [1] -0.127 | [2] -0.038 | [3] 0.005 | [4] -0.038 | Nexturastat A -0.126 | vemurafenib 0.064 | [5] 0.074 | [6] -0.017 | givinostat 0.071 | barasertib 0.065

ESS2 (UniProt Q96DF8)
inactive: [1] -0.085 | [2] 0.091 | [3] -0.024 | [4] -0.018 | Nexturastat A 0.032 | vemurafenib -0.01 | [5] -0.013 | [6] -0.075 | givinostat -0.01 | barasertib -0.025

DPH5 isoform 5 (UniProt Q9H2P9)
UniProt Q9H2P9, sequence (Q9H2P9 whole entry, looked up): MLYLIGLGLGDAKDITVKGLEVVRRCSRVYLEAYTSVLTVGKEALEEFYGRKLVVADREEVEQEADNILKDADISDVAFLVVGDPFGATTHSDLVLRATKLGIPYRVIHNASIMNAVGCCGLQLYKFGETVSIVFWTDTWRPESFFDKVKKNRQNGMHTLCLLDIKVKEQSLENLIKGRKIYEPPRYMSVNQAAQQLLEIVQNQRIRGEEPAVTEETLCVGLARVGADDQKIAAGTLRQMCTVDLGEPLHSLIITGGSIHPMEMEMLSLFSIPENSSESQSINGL
inactive: [1] 0.009 | [2] -0.01 | [3] 0.046 | [4] 0.042 | Nexturastat A -0.079 | vemurafenib -0.041 | [5] 0.087 | [6] -0.045 | givinostat -0.105 | barasertib -0.006

EEA1 (UniProt Q15075)
UniProt Q15075, sequence (Q15075 whole entry, looked up): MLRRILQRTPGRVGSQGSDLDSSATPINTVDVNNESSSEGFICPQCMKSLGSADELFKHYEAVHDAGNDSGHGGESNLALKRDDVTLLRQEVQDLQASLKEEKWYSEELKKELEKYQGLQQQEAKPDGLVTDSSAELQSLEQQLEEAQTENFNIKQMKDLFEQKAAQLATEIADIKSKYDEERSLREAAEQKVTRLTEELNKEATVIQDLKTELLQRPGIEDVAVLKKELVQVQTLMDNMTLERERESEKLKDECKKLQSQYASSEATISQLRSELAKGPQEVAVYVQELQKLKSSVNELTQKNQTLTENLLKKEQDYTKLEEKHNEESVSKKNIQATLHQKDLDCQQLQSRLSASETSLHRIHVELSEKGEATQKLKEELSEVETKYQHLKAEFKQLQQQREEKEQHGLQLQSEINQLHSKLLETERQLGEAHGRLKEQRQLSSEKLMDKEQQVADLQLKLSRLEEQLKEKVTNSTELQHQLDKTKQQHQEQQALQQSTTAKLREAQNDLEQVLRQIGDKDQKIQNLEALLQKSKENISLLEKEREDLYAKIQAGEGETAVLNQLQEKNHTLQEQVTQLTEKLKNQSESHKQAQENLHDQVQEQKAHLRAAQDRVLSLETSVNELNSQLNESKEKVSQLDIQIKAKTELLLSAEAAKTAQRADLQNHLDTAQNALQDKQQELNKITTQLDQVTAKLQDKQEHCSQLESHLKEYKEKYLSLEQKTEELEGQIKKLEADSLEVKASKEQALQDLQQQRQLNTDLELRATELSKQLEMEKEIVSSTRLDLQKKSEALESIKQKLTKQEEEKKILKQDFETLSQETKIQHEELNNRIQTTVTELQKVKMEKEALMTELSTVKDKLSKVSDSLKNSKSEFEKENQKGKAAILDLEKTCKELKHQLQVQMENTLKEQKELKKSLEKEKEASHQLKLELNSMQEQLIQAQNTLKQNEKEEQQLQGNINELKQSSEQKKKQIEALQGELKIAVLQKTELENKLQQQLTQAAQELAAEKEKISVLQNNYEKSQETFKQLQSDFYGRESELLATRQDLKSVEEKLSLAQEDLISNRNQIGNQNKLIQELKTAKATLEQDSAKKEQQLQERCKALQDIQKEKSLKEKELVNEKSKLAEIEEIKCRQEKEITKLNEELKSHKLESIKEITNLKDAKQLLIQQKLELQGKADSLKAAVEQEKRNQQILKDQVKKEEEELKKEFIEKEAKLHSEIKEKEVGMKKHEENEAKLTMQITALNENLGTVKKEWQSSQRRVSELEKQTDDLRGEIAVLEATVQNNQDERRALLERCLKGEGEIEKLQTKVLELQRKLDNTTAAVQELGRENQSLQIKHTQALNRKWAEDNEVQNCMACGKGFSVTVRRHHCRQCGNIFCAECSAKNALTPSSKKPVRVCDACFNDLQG
inactive: [1] -0.027 | [2] 0.009 | [3] 0.009 | [4] 0.011 | Nexturastat A -0.035 | vemurafenib -0.024 | [5] 0.003 | [6] -0.036 | givinostat -0.01 | barasertib 0.009

DMXL1 (UniProt Q9Y485)
inactive: [1] -0.075 | [2] -0.004 | [3] 0.025 | [4] 0.017 | Nexturastat A 0.044 | vemurafenib 0.008 | [5] 0.032 | [6] 0.043 | givinostat 0.076 | barasertib 0.068

DHCR7 (UniProt Q9UBM7)
UniProt Q9UBM7, sequence (Q9UBM7 whole entry, looked up): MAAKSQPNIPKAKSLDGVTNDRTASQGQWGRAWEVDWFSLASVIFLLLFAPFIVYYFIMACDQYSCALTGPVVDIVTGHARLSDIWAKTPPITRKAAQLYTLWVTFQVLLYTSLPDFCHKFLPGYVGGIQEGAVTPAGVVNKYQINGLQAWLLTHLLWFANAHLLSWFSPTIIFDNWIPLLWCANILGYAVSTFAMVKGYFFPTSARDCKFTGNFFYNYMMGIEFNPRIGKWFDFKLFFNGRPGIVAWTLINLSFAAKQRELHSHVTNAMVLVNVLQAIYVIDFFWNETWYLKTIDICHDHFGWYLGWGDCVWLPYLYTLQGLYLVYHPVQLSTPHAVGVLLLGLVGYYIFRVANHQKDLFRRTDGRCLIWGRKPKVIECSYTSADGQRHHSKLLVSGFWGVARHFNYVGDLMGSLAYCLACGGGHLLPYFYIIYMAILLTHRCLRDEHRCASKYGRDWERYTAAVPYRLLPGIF
active: givinostat 0.808
inactive: [1] -0.037 | [2] -0.028 | [3] -0.055 | [4] 0.023 | Nexturastat A 0.104 | vemurafenib 0.011 | [5] 0.039 | [6] 0.139 | barasertib 0.204

CYFIP1 (UniProt Q7L576)
inactive: [1] 0.012 | [2] 0.005 | [3] 0.017 | [4] 0.035 | Nexturastat A -0.043 | vemurafenib 0.026 | [5] 0.019 | [6] 0.006 | givinostat -0.005 | barasertib 0.038

DCAF16 (UniProt Q9NXF7)
UniProt Q9NXF7, sequence (Q9NXF7 whole entry, looked up): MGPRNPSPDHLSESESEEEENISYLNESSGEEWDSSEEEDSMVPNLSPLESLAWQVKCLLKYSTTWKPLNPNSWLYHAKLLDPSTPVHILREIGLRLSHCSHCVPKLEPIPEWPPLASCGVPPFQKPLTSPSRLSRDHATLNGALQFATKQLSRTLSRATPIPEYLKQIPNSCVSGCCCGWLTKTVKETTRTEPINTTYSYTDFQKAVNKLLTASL
inactive: [1] -0.036 | [2] -0.013 | [3] 0.059 | [4] -0.015 | Nexturastat A 0.063 | vemurafenib 0.151 | [5] 0.185 | [6] 0.042 | givinostat -0.016 | barasertib 0.024

EBNA1BP2 (UniProt Q99848)
inactive: [1] -0.014 | [2] -0.033 | [3] -0.07 | [4] -0.153 | Nexturastat A 0.438 | vemurafenib -0.042 | [5] 0.004 | [6] 0.113 | givinostat 0.174 | barasertib -0.187

EXOC1 (UniProt Q9NV70)
inactive: [1] -0.026 | [2] -0.01 | [3] 0.019 | [4] 0.027 | Nexturastat A 0.115 | vemurafenib -0.023 | [5] 0.028 | [6] 0.08 | givinostat 0.07 | barasertib 0.082

CYBA (UniProt P13498)
inactive: [1] -0.017 | [2] 0.025 | [3] 0.041 | [4] -0.02 | Nexturastat A -0.033 | vemurafenib 0 | [5] 0.008 | [6] -0.028 | givinostat 0.007 | barasertib -0.033

DNAJC1 (UniProt Q96KC8)
inactive: [1] 0.027 | [2] 0 | [3] 0.014 | [4] 0.049 | Nexturastat A -0.079 | vemurafenib -0.007 | [5] 0.037 | [6] -0.13 | givinostat -0.013 | barasertib 0.047

FAM207A (UniProt Q9NSI2)
UniProt Q9NSI2, sequence (Q9NSI2 whole entry, looked up): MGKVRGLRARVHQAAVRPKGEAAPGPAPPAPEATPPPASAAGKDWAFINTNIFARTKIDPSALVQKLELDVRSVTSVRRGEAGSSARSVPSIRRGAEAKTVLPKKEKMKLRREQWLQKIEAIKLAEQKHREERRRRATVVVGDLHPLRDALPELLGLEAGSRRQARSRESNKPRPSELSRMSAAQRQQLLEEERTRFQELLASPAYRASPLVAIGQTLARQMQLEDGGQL
inactive: [1] -0.086 | [2] 0.11 | [3] -0.006 | [4] 0.024 | Nexturastat A -0.047 | vemurafenib 0.038 | [5] -0.006 | [6] 0.44 | givinostat 0.148 | barasertib -0.036

DCTN1 isoform 4 (UniProt Q14203)
UniProt Q14203, sequence (Q14203 whole entry, looked up): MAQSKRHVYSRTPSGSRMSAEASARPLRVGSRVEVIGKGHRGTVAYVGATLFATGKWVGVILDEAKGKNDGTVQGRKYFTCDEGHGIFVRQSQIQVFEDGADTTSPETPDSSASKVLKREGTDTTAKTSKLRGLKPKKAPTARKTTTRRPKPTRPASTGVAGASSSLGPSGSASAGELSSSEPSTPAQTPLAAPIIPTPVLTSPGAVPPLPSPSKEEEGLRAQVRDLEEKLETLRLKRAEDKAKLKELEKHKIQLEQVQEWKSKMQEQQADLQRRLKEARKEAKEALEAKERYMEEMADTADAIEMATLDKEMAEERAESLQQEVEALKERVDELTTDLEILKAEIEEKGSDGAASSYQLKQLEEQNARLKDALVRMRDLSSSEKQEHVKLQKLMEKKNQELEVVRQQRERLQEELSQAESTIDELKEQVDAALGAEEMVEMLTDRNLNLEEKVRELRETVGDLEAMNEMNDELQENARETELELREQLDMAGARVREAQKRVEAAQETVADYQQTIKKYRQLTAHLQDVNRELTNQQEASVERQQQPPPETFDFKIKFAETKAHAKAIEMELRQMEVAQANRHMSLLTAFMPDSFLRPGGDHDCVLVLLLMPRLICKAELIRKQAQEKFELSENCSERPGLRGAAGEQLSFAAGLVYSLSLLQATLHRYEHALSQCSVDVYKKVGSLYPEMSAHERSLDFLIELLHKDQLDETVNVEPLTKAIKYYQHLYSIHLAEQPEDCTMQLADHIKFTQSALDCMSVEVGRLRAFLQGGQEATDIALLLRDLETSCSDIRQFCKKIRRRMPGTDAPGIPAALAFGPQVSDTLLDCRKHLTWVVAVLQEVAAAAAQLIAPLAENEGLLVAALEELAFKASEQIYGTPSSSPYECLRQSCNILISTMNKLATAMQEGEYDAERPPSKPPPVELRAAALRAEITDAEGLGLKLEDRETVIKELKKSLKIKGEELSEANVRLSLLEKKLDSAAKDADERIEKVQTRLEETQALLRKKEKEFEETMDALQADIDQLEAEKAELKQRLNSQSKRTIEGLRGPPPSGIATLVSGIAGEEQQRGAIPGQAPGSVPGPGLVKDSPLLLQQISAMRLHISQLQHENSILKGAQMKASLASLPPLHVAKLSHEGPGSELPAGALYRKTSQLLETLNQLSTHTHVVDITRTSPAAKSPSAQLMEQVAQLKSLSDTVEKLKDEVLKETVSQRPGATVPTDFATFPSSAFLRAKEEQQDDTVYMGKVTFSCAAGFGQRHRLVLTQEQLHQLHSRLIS
inactive: [1] 0.022 | [2] -0.017 | [3] 0.015 | [4] -0.039 | Nexturastat A 0.116 | vemurafenib -0.015 | [5] 0.019 | [6] 0.102 | givinostat 0.104 | barasertib 0.033

EEF1A1 (UniProt P68104)
inactive: [1] -0.069 | [2] -0.068 | [3] 0 | [4] 0.052 | Nexturastat A 0.086 | vemurafenib 0.031 | [5] 0.022 | [6] 0.089 | givinostat -0.044 | barasertib 0.052

CTSC (UniProt P53634)
inactive: [1] -0.113 | [2] 0.001 | [3] 0.059 | [4] -0.003 | Nexturastat A -0.009 | vemurafenib 0.035 | [5] 0.01 | [6] 0.03 | givinostat 0.017 | barasertib 0.023

FAM3A (UniProt P98173)
inactive: [1] -0.022 | [2] 0.012 | [3] -0.005 | [4] 0.003 | vemurafenib 0.015 | [5] 0.013 | [6] -0.031 | givinostat -0.001 | barasertib 0.014
active: Nexturastat A -0.304
